In the supplement of paper PMC6555819:

Test system: VDR:RXRa (NR concentration 270 nM, RXRa partner concentration 90 nM)
Test: PBM binding z-score (relative to random genomic background probes); higher = stronger binding; sequences stand for … in GC…GCGATTGACAGCGTAGAATGAAGG
Experimental: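 Protein-binding microarray (Agilent 4x180K custom design, double-stranded 60-nt probes: 5' GC cap, 34-nt variable region, 24-nt constant primer region; full probe sequence given). Purified or IVT nuclear receptor:RXRα heterodimers (3:1 NR:RXRα, mostly 270:90 nM) or homodimers were incubated for 1 h in PBS with 2% milk and no ligand, then detected with Alexa488 antibodies. Fluorescence from o1-orientation probes (~5 replicates averaged) was converted to z-scores against 500 random hg19 background probes. Variable regions are seed direct-repeat (DR0–DR5) sites, all their single-nucleotide variants and half-site ablations.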

Sequence | PBM binding z-score
TAGCATAGGTCATGGGCCAGTATACCACGCGAAC | 3.33
CCTTACGGGACACTCCAGGTTATAGCATCGGAGT | -0.0817
TCTTGTAGATCAACAGGTGGTTAAGAAAGATCGA | 0.266
TCGAGTAGGTTAGGGGCCTTCAGAATGGCGTCGA | -0.482
CGTCCAAGGGCATAGGAGGTCAGTGAAGACAGAT | 3.99
TCTTGTAGATCAATAGAGGTTAAGTAAGTGCGCT | 2.65
GCGACTGGGGCATCAGCAGGTTACCATTACTTAA | -0.244
CAAACTAAGTCAAGGTCAAAGTCGGTTTGTGCCA | 4.62
CGTCCAAGGTCCGCAGGTCAGTGAAAGCGACGTG | -0.111
GCTGGTAGGTCAGGTTGGTCAGCTAACGGGTACG | 1.04
CCAGACAGGTGAGAAGGTAACTGAGCCTCGATTA | -0.0476
CCTAGCAGGCCAGGGTCACTTAAGCATTTCGCTT | 2.3
TCTGCTAGGTCAGTTGGTCCGCTAACGAGCTGCC | 0.677
CGTCCAAGGTCAATGCTAGGACAGTGAAAGCATT | 3.83
GCCTGTAGATCAAGGTTAAGAAAGACTAAGCTAA | 0.142
TCGAGTAGGTTAGGGGCTTTCAGAATGGCGTCGA | -0.3
AGAATGAGGTTAAGATCCGGGAAACAGAATACAT | 1.05
TTACCAAGATGAAGGTCGTTGATCCCTCTGTAGA | 0.991
ACTATTAGTTGAGTCGAGGGCAACCGATAGGTTG | 0.728
CAGCCTAGCTCAGGGCCAGTATAGGAGGAACGTT | -0.907

Sequence | PBM binding z-score
GCATATAGGTAATACAAGGGGAAAGTCCGATTGT | -0.0932
TTATCAAGGTGAGCTGAGGTCGTTGATCCAACTC | 3.93
CGAACTACGTCAGAACAGGACAGTGAAGGATGAT | -0.451
AGAATGAGGTTATTAAGATCAGGGGATTGCGGTC | 2.36
TCTCGGAGGACACGAAAGGTCAGAGATCGACATC | 3.42
GGAACGAGGGCAAGTTAATAGCAGAGTTTGATGG | 0.803
TCTGCTAGGTCAGTTGGTCAGGTAACGAGCTGCC | -0.0561
TCAAGTTGGTCACGGAGGTCACACACGACGGGTA | 5.67
CGTCCAAGGTCGTAGGAGGTCAGTGAAGACAGAT | 5.47
TCTCGGAGGACACGTAAGGTCAGAGCTCGACATC | 2.69
CAAACTAGGTCACCGGAAGGTCAATGTCCGCATG | 5.36
GCTACTAGTTGAAAGGGCAACCGAATGATTCTCG | 0.234
TCTCGGAGGACACGAATGTCAGAGCTTTCCAGAG | -0.117
GCTTACGGGTCACAGGTTATAGCATGAATAGAAT | 3.9
TCAATGAGGTTAAAGATCAGGGAACGTGGCGTCG | 2.04
TCTTGTAGATCAGCAGGTAAAGAAAGCTGGCCAA | -0.142
ATCTCTAGGTAACAAGTTAAGTGAAAGAGAGGAC | 0.232
TTACCAAGGTGAGCTGAGATCGTTGATCCAACTC | -0.473
CCGACTGGGGCAGAACGGTTACCATACCATCCGG | -0.643
AGAATGAGGTTACCTAAGATCAGGGAAACGCTTG | 1.47
